Test results: PubChem BioAssay AID1159580 (chemical genetic matrix, 2015)
Hit rate of the full screen: of about 5,500 compounds, about 2,000 (36%) were called active. Inconclusive results (about 18%) are left out. Rule as the data show it: active = normalized growth mostly below about 0.91 (no sharp cut-off); inconclusive = no clear call, values can overlap the other calls; inactive = mostly above about 0.92. Some of the results follow.

Experiment: chemical genetic growth profiling, strain panel (AID 1159580);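 also: tested at 20 µM; growth read once vehicle control cultures reached saturation at 30 °C; 1 = growth at the plate median or of vehicle wells; lower values mean less growth of the strain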
Settings: growth OD
[1] = S. cerevisiae deletion strains, locus YHR030C, strain SLT2, active compounds read low
[2] = S. cerevisiae deletion strains, locus YJL187C, strain SWE1, active compounds read low

Measured: normalized growth

O=[N+]([O-])c1ccc(C(O)C(O)CO)cc1 (configuration not stated)
inactive: S. cerevisiae deletion strains, locus YAL013W, strain DEP1, active compounds read low 0.974 | S. cerevisiae deletion strains, locus YBR229C, strain ROT2, active compounds read low 0.981 | S. cerevisiae deletion strains, locus YDL101C, strain DUN1, active compounds read low 1.01 | S. cerevisiae deletion strains, locus YDR150W, strain NUM1, active compounds read low 1 | S. cerevisiae deletion strains, locus YEL061C, strain CIN8, active compounds read low 1 | S. cerevisiae deletion strains, locus YGR078C, strain PAC10, active compounds read low 0.996 | [1] 1.07 | S. cerevisiae deletion strains, locus YHR087W, strain rtc3, active compounds read low 0.958 | [2] 0.993 | S. cerevisiae deletion strains, locus YJR043C, strain POL32, active compounds read low 0.987 | S. cerevisiae deletion strains, locus YJR075W, strain HOC1, active compounds read low 0.988 | S. cerevisiae deletion strains, locus YLR039C, strain RIC1, active compounds read low 0.974 | S. cerevisiae deletion strains, locus YLR058C, strain SHM2 (second series), active compounds read low 0.988 | S. cerevisiae deletion strains, locus YLR085C, strain ARP6, active compounds read low 0.986 | S. cerevisiae deletion strains, locus YLR262C, strain YPT6, active compounds read low 0.963 | S. cerevisiae deletion strains, locus YML094W, strain GIM5, active compounds read low 0.99 | S. cerevisiae deletion strains, locus YMR219W, strain ESC1, active compounds read low 0.994 | S. cerevisiae deletion strains, locus YMR263W, strain SAP30, active compounds read low 1 | S. cerevisiae deletion strains, locus YMR307W, strain GAS1, active compounds read low 0.959 | S. cerevisiae deletion strains, locus YNL153C, strain GIM3, active compounds read low 0.987 | S. cerevisiae deletion strains, locus YNL298W, strain CLA4 (second series), active compounds read low 0.961 | S. cerevisiae deletion strains, locus YNL322C, strain KRE1, active compounds read low 0.996 | S. cerevisiae deletion strains, locus YNR030W, strain Alg12, active compounds read low 0.983 | S. cerevisiae deletion strains, locus YPL055C, strain LGE1, active compounds read low 0.971 | S. cerevisiae deletion strains, locus YPL241C, strain CIN2, active compounds read low 1 | S. cerevisiae deletion strains, locus YPR135W, strain CTF4, active compounds read low 1.02 | S. cerevisiae strains, strain wild type, active compounds read low 0.979

COP(=S)(OC)Oc1ccc(Sc2ccc(OP(=S)(OC)OC)cc2)cc1
inactive: S. cerevisiae deletion strains, locus YAL021C, strain ccr4, active compounds read low 1 | S. cerevisiae deletion strains, locus YAL026C, strain drs2, active compounds read low 1 | S. cerevisiae deletion strains, locus YAL030W, strain snc1, active compounds read low 0.999 | S. cerevisiae deletion strains, locus YBL061C, strain skt5, active compounds read low 1.01 | S. cerevisiae deletion strains, locus YBR009C, strain hhf1, active compounds read low 1.01 | S. cerevisiae deletion strains, locus YBR023C, strain chs3, active compounds read low 1.01 | S. cerevisiae deletion strains, locus YBR171W, strain sec66, active compounds read low 0.992 | S. cerevisiae deletion strains, locus YBR231C, strain swc5, active compounds read low 1 | S. cerevisiae deletion strains, locus YBR279W, strain paf1, active compounds read low 1.01 | S. cerevisiae deletion strains, locus YCL011C, strain gbp2, active compounds read low 1 | S. cerevisiae deletion strains, locus YCL016C, strain dcc1, active compounds read low 1.01 | S. cerevisiae deletion strains, locus YCL061C, strain MRC1, active compounds read low 1.01 | S. cerevisiae deletion strains, locus YCL069W, strain vba3, active compounds read low 1.01 | S. cerevisiae deletion strains, locus YCR088W, strain abp1, active compounds read low 0.994 | S. cerevisiae deletion strains, locus YDL005C, strain med2, active compounds read low 0.998 | S. cerevisiae deletion strains, locus YDL040C, strain nat1, active compounds read low 1 | S. cerevisiae deletion strains, locus YDR001C, strain nth1, active compounds read low 1.01 | S. cerevisiae deletion strains, locus YDR069C, strain doa4, active compounds read low 1.02 | S. cerevisiae deletion strains, locus YDR137W, strain rgp1, active compounds read low 1.02 | S. cerevisiae deletion strains, locus YDR159W, strain sac3, active compounds read low 0.994 | S. cerevisiae deletion strains, locus YDR195W, strain ref2 0.976 | S. cerevisiae deletion strains, locus YDR297W, strain sur2, active compounds read low 1 | S. cerevisiae deletion strains, locus YDR334W, strain swr1, active compounds read low 1.01 | S. cerevisiae deletion strains, locus YDR335W, strain msn5, active compounds read low 1.01 | S. cerevisiae deletion strains, locus YDR392W, strain spt3, active compounds read low 0.993 | S. cerevisiae deletion strains, locus YEL003W, strain gim4, active compounds read low 1.01 | S. cerevisiae deletion strains, locus YEL037C, strain rad23, active compounds read low 1 | S. cerevisiae deletion strains, locus YEL061C, strain CIN8 (second series), active compounds read low 1 | S. cerevisiae deletion strains, locus YER015W, strain faa2, active compounds read low 1 | S. cerevisiae deletion strains, locus YER016W, strain bim1, active compounds read low 1 | S. cerevisiae deletion strains, locus YER111C, strain swi4, active compounds read low 1 | S. cerevisiae deletion strains, locus YER155C, strain BEM2 (second series), active compounds read low 1 | S. cerevisiae deletion strains, locus YFR010W, strain ubp6, active compounds read low 1.01 | S. cerevisiae deletion strains, locus YGL167C, strain pmr1, active compounds read low 0.998 | S. cerevisiae deletion strains, locus YGL173C, strain kem1, active compounds read low 1 | S. cerevisiae deletion strains, locus YGL227W, strain vid30, active compounds read low 1 | S. cerevisiae deletion strains, locus YGL240W, strain doc1, active compounds read low 0.999 | S. cerevisiae deletion strains, locus YGL253W, strain hxk2, active compounds read low 1 | S. cerevisiae deletion strains, locus YHR013C, strain ard1, active compounds read low 0.986 | S. cerevisiae deletion strains, locus YHR027C, strain rpn1, active compounds read low 1.01 | [1] 0.973 | S. cerevisiae deletion strains, locus YHR079C, strain IRE1, active compounds read low 1.01 | S. cerevisiae deletion strains, locus YHR142W, strain chs7, active compounds read low 1.01 | S. cerevisiae deletion strains, locus YJL092W, strain hpr5, active compounds read low 1 | S. cerevisiae deletion strains, locus YJL095W, strain BCK1 (second series), active compounds read low 1 | S. cerevisiae deletion strains, locus YJL095W, strain BCK1, active compounds read low 0.999 | S. cerevisiae deletion strains, locus YJL115W, strain asf1, active compounds read low 1 | S. cerevisiae deletion strains, locus YJL129C, strain trk1, active compounds read low 1.02 | S. cerevisiae deletion strains, locus YJL154C, strain vps35, active compounds read low 1.01 | S. cerevisiae deletion strains, locus YJL164C, strain tpk1, active compounds read low 1.02 | S. cerevisiae deletion strains, locus YJL166W, strain qcr8, active compounds read low 1.01 | [2] 1.01 | S. cerevisiae deletion strains, locus YJR066W, strain TOR1, active compounds read low 0.946 | S. cerevisiae deletion strains, locus YKL160W, strain elf1, active compounds read low 1 | S. cerevisiae deletion strains, locus YKR026C, strain gcn3, active compounds read low 1 | S. cerevisiae deletion strains, locus YKR091W, strain srl3, active compounds read low 0.997 | S. cerevisiae deletion strains, locus YLL001W, strain dnm1, active compounds read low 1 | S. cerevisiae deletion strains, locus YLL026W, active compounds read low 0.995 | S. cerevisiae deletion strains, locus YLL041C, strain sdh2, active compounds read low 1 | S. cerevisiae deletion strains, locus YLR027C, strain aat2, active compounds read low 1 | S. cerevisiae deletion strains, locus YLR113W, strain HOG1, active compounds read low 0.977 | S. cerevisiae deletion strains, locus YLR221C, strain rsa3, active compounds read low 1 | S. cerevisiae deletion strains, locus YLR258W, strain gsy2, active compounds read low 1 | S. cerevisiae deletion strains, locus YLR262C, strain YPT6 (second series), active compounds read low 1.04 | S. cerevisiae deletion strains, locus YLR320W, strain mms22, active compounds read low 0.993 | S. cerevisiae deletion strains, locus YLR342W, strain FKS1, active compounds read low 1.01 | S. cerevisiae deletion strains, locus YLR357W, strain rsc2, active compounds read low 1.01 | S. cerevisiae deletion strains, locus YLR370C, strain arc18, active compounds read low 1.01 | S. cerevisiae deletion strains, locus YLR384C, strain iki3, active compounds read low 1 | S. cerevisiae deletion strains, locus YML120C, strain ndi1, active compounds read low 1.01 | S. cerevisiae deletion strains, locus YMR058W, strain fet3, active compounds read low 1.04 | S. cerevisiae deletion strains, locus YMR125W, strain sto1, active compounds read low 1 | S. cerevisiae deletion strains, locus YMR129W, active compounds read low 1.01 | S. cerevisiae deletion strains, locus YMR205C, strain PFK2, active compounds read low 0.992 | S. cerevisiae deletion strains, locus YMR231W, strain pep5, active compounds read low 1 | S. cerevisiae deletion strains, locus YNL071W, strain lat1, active compounds read low 1.01 | S. cerevisiae deletion strains, locus YNL183C, strain NPR1, active compounds read low 0.945 | S. cerevisiae deletion strains, locus YNL209W, strain ssb2, active compounds read low 1.01 | S. cerevisiae deletion strains, locus YNL248C, strain rpa49, active compounds read low 1 | S. cerevisiae deletion strains, locus YNL322C, strain KRE1 (second series), active compounds read low 1 | S. cerevisiae deletion strains, locus YNR049C, strain mso1, active compounds read low 1.01 | S. cerevisiae deletion strains, locus YOR001W, strain rrp6, active compounds read low 1 | S. cerevisiae deletion strains, locus YOR070C, strain gyp1, active compounds read low 1.01 | S. cerevisiae deletion strains, locus YOR080W, strain dia2, active compounds read low 1 | S. cerevisiae deletion strains, locus YOR083W, strain WHI5, active compounds read low 1.01 | S. cerevisiae deletion strains, locus YOR106W, strain vam3, active compounds read low 0.999 | S. cerevisiae deletion strains, locus YOR231W, strain MKK1, active compounds read low 0.984 | S. cerevisiae deletion strains, locus YOR265W, strain rbl2, active compounds read low 1.02 | S. cerevisiae deletion strains, locus YOR270C, strain vph1, active compounds read low 1.03 | S. cerevisiae deletion strains, locus YOR290C, strain snf2, active compounds read low 1 | S. cerevisiae deletion strains, locus YPL051W, strain arl3, active compounds read low 1.01 | S. cerevisiae deletion strains, locus YPL078C, strain atp4, active compounds read low 1.01 | S. cerevisiae deletion strains, locus YPL106C, strain sse1, active compounds read low 1.03 | S. cerevisiae deletion strains, locus YPL240C, strain hsp82, active compounds read low 1 | S. cerevisiae deletion strains, locus YPL256C, strain CLN2, active compounds read low 1.03
